Assay outcomes deposited in PubChem by Broad Institute.
U2OS ROS induce: cancer cell ROS induction; U2OS ROS induction, H2DCF-DA fluorescence; ROS induction (% of piperlongumine), % at 10 µM; 2% of 46,000 active; in the data active = ROS induction above about 79%, passing the limit was not always enough; inconclusive = no clear call, values can overlap the other calls;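 note: 0% = DMSO vehicle median and 100% = reference compound median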
YB-1 expr inh: YB-1 expression inhibition; AID 434959; 0.37% of 30,000 active; U2OS, qRT-PCR YB-1 vs CDIP delta delta Cp, 16 h; hits give high values; zero = DMSO, each unit about twofold; delta delta Cp (YB-1 minus CDIP) (test concentration not listed);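 active = delta delta Cp rounded down to an integer at or above 3, about 3 SD of DMSO wells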;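 note: higher means less YB-1 transcript or more CDIP transcript relative to DMSO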
Active calls of the source: *; ? = inconclusive; . = no result shown. A selection: hits, their analogues and other compounds. The true share with any hit is near 2.1%.

SMILES	U2OS ROS induce	YB-1 expr inh
Cc1nc2c(ccc3nc(NC(=O)c4cccc(Oc5ccccc5)c4)sc32)s1	4	.
CSc1sc(C(=O)Sc2ccccc2)cc1S(=O)(=O)C(C)C	80*	0.12
COC(=O)c1sc(S(=O)(=O)NC23CC4CC(CC(C4)C2)C3)c(C(=O)OC)c1C	-5	.
Cc1ccc(NS(=O)(=O)c2cc(C(=O)Nc3ccccc3C(=O)N3CCCC3)ccc2Cl)cc1C	-6	.
Cc1noc(C)c1NC(=O)Nc1ccc2c(c1)CC(=O)N([C@@H](C)CO)C[C@H](C)[C@H](CN(C)S(=O)(=O)c1cccs1)O2	12	-0.18
CN1CCN(c2ccc(CNS(=O)(=O)c3ccc4c(c3)CCO4)cc2)CC1	17	.
S=c1[nH]n(-c2ccc(Cl)cc2)c(=S)s1	1	5*
Cc1n[nH]c(=O)c2nc(-c3ccccc3)sc12	-14	.
COc1ccc2c(Sc3ccccc3)c(C(=O)N3CCCCC3)[nH]c2c1	-6	.
COc1ccc(C2OCC3C(c4cc(OC)c5c(c4)OCO5)OCC23)cc1OC (stereo not drawn)	5	5*
O=S(=O)(NC1CCCCC1Nc1ccccc1Br)c1ccccc1 (stereo not drawn)	24	.
COc1cc(C(=O)OC[C@@]2(O)CO[C@H](OC3C(CO)OC(Oc4cc(OC)c(OC)c(OC)c4)C(O)C3O)[C@@H]2O)cc(OC)c1O (stereo partly drawn)	-2	0.037
Clc1ccccc1CSc1nc(NCC2CCCO2)c2ccccc2n1 (stereo not drawn)	22	.
COCCOC(=O)N1C(=O)[C@@]2(c3cc(C#Cc4ccc(OC)cc4)ccc31)[C@H](c1ccccc1OCCO)N1[C@H](c3ccccc3)[C@H](c3ccccc3)OC(=O)[C@H]1[C@@H]2C(=O)N1CCc2cc(OC)c(OC)cc2C1	112*	0.053
Cc1ccc(S[C@]2(C(=O)NC(C)C)CC(=O)N(C(C)C)[C@@H]2c2ccc(CO)cc2I)cc1	176*	-0.34
CCCCN1C(C)=NC(C(F)(F)F)(C(F)(F)F)C2=C1CC(C)(C)CC2=O	120*	-0.27
COc1cccc(-c2cc(C(=O)N3CCOCC3)on2)c1	-9	.
O=C(c1cnn2c(C(F)(F)F)cc(-c3ccccc3)nc12)N1CCCC1	6	.
Cc1cccc(NC(=S)Nc2c(C(C)C)cccc2C(C)C)c1	-8	.
C[C@H](CO)N1C[C@H](C)[C@@H](CN(C)C(=O)Nc2ccc(C(C)(C)C)cc2)OCc2cnnn2CCCC1=O	-2	0.1
CN(Cc1ccccc1)C(=O)CN(C)S(=O)(=O)c1ccc2c(c1)C(C)(C)C(=O)N2C	18	.
CCN(CC)C(=O)Cc1noc2ccccc12	-18	.
OCCCNc1ncnc2scc(-c3ccccc3)c12	2	.
O=C(O)C1[C@H]2C[C@H]3c4[nH]c5ccccc5c4CCN3C[C@@H]2CC[C@@H]1O (stereo partly drawn)	34	.
Clc1ccccc1/C=C/C=Nc1ccc(N2CCOCC2)cc1	128*	0.031
SMILES	U2OS ROS induce	YB-1 expr inh
Cc1ccc(-c2nn(CCC(=O)O)cc2/C=C2\SC(N)=NC2=O)cc1	1	.
C[C@@H]1CCCCO[C@@H](CN(C)C(=O)NC2CCCCC2)[C@@H](C)CN([C@H](C)CO)C(=O)c2cc(NS(C)(=O)=O)ccc2O1	-9	-0.58
COc1ccc(S(=O)(=O)N(C)C[C@@H]2Oc3ccc(N(C)C)cc3CC(=O)N([C@H](C)CO)C[C@H]2C)cc1	96*	-0.41
Cc1noc(C)c1NC(=O)Nc1ccc2c(c1)C(=O)N([C@H](C)CO)C[C@H](C)[C@H](CN(C)Cc1ccc3c(c1)OCO3)OCCCC[C@@H](C)O2	-1	0.078
O=C(NCc1nc2ccccc2s1)c1cc(F)cc2c1OCOC2	0	.
CCc1ccc2c(c1)=C(c1sc(N)nc1O)C(=O)N=2	2	-0.28
C[C@@H]1CCCCO[C@@H](CN(C)Cc2ccc(C(F)(F)F)cc2)[C@@H](C)CN([C@H](C)CO)C(=O)c2cc(NC(=O)c3ccncc3)ccc2O1	98*	0.21
CSc1ccccc1NC(=O)c1cnn2c(C(F)(F)F)cc(-c3ccco3)nc12	171*	-0.71
C[C@H](CO)N1C[C@H](C)[C@H](CN(C)S(=O)(=O)c2ccc(F)cc2)Oc2ccc(NC(=O)Nc3ccc(C(F)(F)F)cc3)cc2CC1=O	85*	0.4
CC(C)NC(=O)N(C)C[C@@H]1Oc2ccc(NC(=O)Nc3ccccc3)cc2CC(=O)N([C@H](C)CO)C[C@H]1C	2	-0.0034
C[C@@H]1CCCCO[C@@H](CN(C)C(=O)C2CCCCC2)[C@@H](C)CN([C@H](C)CO)C(=O)c2cc(NS(=O)(=O)c3ccc(Cl)cc3)ccc2O1	101*	0.62
C[C@@H]1CCCCO[C@@H](CN(C)C(=O)CCCN(C)C)[C@@H](C)CN([C@H](C)CO)C(=O)c2cc(NS(=O)(=O)c3ccc(F)cc3)ccc2O1	8	-0.13
COc1ccc(S(=O)(=O)N(C)CC(=O)Nc2ccccc2Br)cc1Cl	112*	.
C[C@H]1CN([C@@H](C)CO)C(=O)c2cccc(NC(=O)Nc3cccc4ccccc34)c2O[C@H]1CN(C)S(=O)(=O)c1ccc(F)cc1	-4	-0.22
C[C@@H]1CCCCO[C@@H](CN(C)Cc2ccc(C(F)(F)F)cc2)[C@@H](C)CN([C@H](C)CO)C(=O)c2cc(NC(=O)c3ccccc3)ccc2O1	71	-0.45
Cn1ncc2c1ncn1nc(Cc3ccccc3)nc21	7	.
Cc1nnc(SCc2ccc(C(=O)N3CCOCC3)cc2)s1	-2	.
COCCOC(=O)N1C(=O)[C@@]2(c3cc(C#CCC(C(=O)OC)C(=O)OC)ccc31)[C@H](c1ccc(O)cc1)N1[C@H](c3ccccc3)[C@H](c3ccccc3)OC(=O)[C@H]1[C@@H]2C(=O)N1CCc2cc(OC)c(OC)cc2C1	41	-0.11
Cc1noc(C)c1S(=O)(=O)Nc1cccc2c1O[C@@H](CN(C)S(=O)(=O)c1ccc(Cl)cc1)[C@@H](C)CN([C@@H](C)CO)C2=O	6	-0.075
C[C@@H]1CCCCO[C@@H](CN(C)S(=O)(=O)c2ccccc2)[C@@H](C)CN([C@H](C)CO)C(=O)c2cc(NC(=O)Nc3ccc(C(F)(F)F)cc3)ccc2O1	183*	-0.44
COc1ccc(-c2c(C)nn3c(N)c(-c4ccccc4)cnc23)cc1	120*	.
CC1CC(=O)N(c2cc(C(F)(F)F)cc(C(F)(F)F)c2)C1=O (stereo not drawn)	-11	.
COc1ccc(-c2cc(-c3ccccc3)c(C#N)c(SCS(=O)Cc3ccccc3)n2)cc1 (stereo not drawn)	87*	.
COc1ccccc1N(CC(=O)Nc1ccccc1)S(C)(=O)=O	-11	.
Cc1cc(-n2nc3ccccc3n2)c2oc(SCc3nnc(-c4ccccc4)o3)nc2c1	3	.
SMILES	U2OS ROS induce	YB-1 expr inh
C=CCN1C(=O)[C@@]2(O[C@@H](CCn3cc([C@H](O)c4ccccc4)nn3)[C@H]([Si](C)(C)c3ccc(OC)cc3)[C@H]2C)c2cc(N3CCOC3=O)ccc21	63	-0.098
C[C@H](CO)N1C[C@H](C)[C@@H](CN(C)Cc2ccc(Oc3ccccc3)cc2)Oc2ccc(NC(=O)Cc3ccccc3)cc2C1=O	138*	0.25
CCCc1cc(NCCc2ccccc2)n2c(nc3ccccc32)c1C#N	92*	.
C=C(C)Cn1c(SCC(=O)NN)nc2ccccc2c1=O	22	.
CCOc1ccc(N=CC2=C(O)CNC2=O)cc1	4	.
CCc1ccc(-c2cn3c4ccccc4nc3n2CCN2CCOCC2)cc1	89*	.
COc1ccccc1CN(C)C[C@H]1OCc2cnnn2CCCC(=O)N([C@@H](C)CO)C[C@H]1C	-1	-0.41
COc1cc(OC)c(NC(=O)c2c(C)nn(-c3ccccc3)c2-n2cccc2)cc1Cl	26	.
COc1ccc(C#Cc2ccc3c(c2)[C@]2(C(=O)N3)[C@H](c3ccccc3OCCO)N3[C@H](c4ccccc4)[C@H](c4ccccc4)OC(=O)[C@H]3[C@@H]2C(=O)N2CCN(c3ncccn3)CC2)cc1	19	-0.013
C[C@@H]1CN([C@@H](C)CO)C(=O)Cc2cc(NC(=O)Nc3ccccc3)ccc2O[C@@H]1CN(C)CC1CCCCC1	95*	0.39
CNC[C@@H]1Oc2ccc(NS(=O)(=O)c3c(C)noc3C)cc2CC(=O)N([C@H](C)CO)C[C@@H]1C	-6	-0.052
C[C@H]1CN([C@@H](C)CO)C(=O)Cc2cc(NS(=O)(=O)c3ccc(F)cc3)ccc2O[C@H]1CN(C)S(=O)(=O)c1ccccc1	106*	-0.51
COc1cc(C2OCC3C(c4cc(OC)c5c(c4)OCO5)OCC23)cc(OC)c1OC (stereo not drawn)	34	0.86
